ChEMBL document CHEMBL1157539, “Thousands of chemical starting points for antimalarial lead identification” (Nature, 2010)

Columns and labels:
Format in all cases: functional
Plasmodium falciparum [1] = experiment: GSK_TCMDC: Inhibition of Plasmodium falciparum 3D7 in whole red blood cells, using parasite LDH activity as an index of growth. Test compounds present at 2uM
Plasmodium falciparum [2] = experiment: GSK_TCMDC: Inhibition of Plasmodium falciparum Dd2 in whole red blood cells, using parasite LDH activity as an index of growth. Test compounds present at 2uM
HepG2 = experiment: GSK_TCMDC: Percent inhibition of human HepG2 cell line. Test compounds present at 10uM.

Row | SMILES | Inhibition (Plasmodium falciparum [1]) [%] | Inhibition (Plasmodium falciparum [2]) [%] | Inhibition (HepG2) [%]
1 | CCC[C@@H]([C@@H](CC(C)C)C(=O)N[C@@H](CCCCNC(=O)c1cccc(OC)c1)C(=O)Nc1nccs1)N(O)C=O | 100 | 99 | 5
2 | N#Cc1cncc(-c2nc3c(N4CCN(c5cnccn5)CC4)cccc3n2CCNCc2ccccc2)c1.O=C(O)C(F)(F)F | 99 | 31 | 0
3 | Nc1nccc(-c2ccc3c(/C=C/c4ccccc4)cnc(N)c3c2)n1 | 100 | 100 | 32
4 | O=C(Cc1cccc(Cl)c1)Nc1cccc(-c2c[nH]c3nc(Nc4cccc(OCc5ccccc5)c4)ncc23)c1.O=C(O)C(F)(F)F | 100 | 56 | 0
5 | Cc1cc(NCCC(=O)Nc2ccccc2)nc(NCc2ccccc2C)n1.O=C(O)C(F)(F)F | 100 | 57 | 6
6 | CC(=O)Nc1ncc(C(=O)Nc2cccc(-c3ccc(-c4nc5cc(C(F)(F)F)ccc5[nH]4)s3)c2)s1 | 100 | 99 | 90
7 | O=C(Nc1ccc(C(=O)OCC2CCCCC2)cc1)N[C@@H](Cc1ccc(O)cc1)C(=O)NC1CCN(Cc2ccc(O)cc2)C1.O=C(O)C(F)(F)F (stereo not given in full) | 91 | 0 | 6
8 | Cc1cccc2nc(-c3ccc(-c4ccc(CNCc5ccccc5)cc4)cc3)[nH]c12.O=C(O)C(F)(F)F | 99 | 90 | 5
9 | O=C(Nc1ccc2c(c1)OCCO2)c1cc(-c2cccnc2)nc2ccc(Cl)cc12 | 95 | 27 | 2
10 | Cl.O=S(=O)(c1ccc(OCc2ccc(Cl)cc2)cc1)c1cc2c(cc1O)CCN(C1CCC1)CC2 | 99 | 63 | 11
11 | COc1ccc(-c2cccc(CNC3CCN(C)CC3)c2)cc1S(=O)(=O)NCc1ccccc1.O=C(O)C(F)(F)F | 90 | 22 | 18
12 | OC(CNc1cccc(Cl)c1)Cn1c2ccc(Cl)cc2c2cc(Cl)ccc21 (stereo not given) | 95 | 33 | 8
13 | COc1ccc2nccc(N3CCCN(CCNS(=O)(=O)c4ccc5c(c4)NC(=O)CS5)CC3)c2n1.Cl | 97 | 15 | 0
14 | Cc1cccc(C)c1N1CCN(C2CCC(NC(=O)/C=C/c3ccccc3)CC2)CC1 (stereo not given) | 83 | 34 | 38
15 | CCN1CCC(N(CCCCCCCCc2ccc(C(F)(F)F)cc2)C(=O)Cn2c(CCc3cccc(F)c3F)cc(=O)c3ccccc32)CC1.O=C(O)C(O)C(O)C(=O)O | 88 | 65 | 89
16 | Cc1ccc(CN2CCCN(Cc3cccc(NC(=O)c4cc5ccccc5s4)c3)CC2)cc1C.O=C(O)C(F)(F)F | 92 | 33 | 44
17 | CC(=NNC(S)=NC(c1ccccc1)c1ccccc1)c1ccccn1 | 98 | 97 | 45
18 | O=C(NCCCCNCC(Cc1cccc([O-])c1)c1ccccc1)c1ccc(NC(=O)c2ccc(Cl)cc2)cc1.[Na+] (stereo not given) | 96 | 1 | 0
19 | Cc1cc(OCCCn2ccnc2)ccc1-c1csc(/N=C(\N)NCc2ccccc2)n1 | 92 | 42 | 26
20 | CCCCOc1cc(C)nc2ccc(NC(=O)COCC(=O)Nc3ccc4nc(C)cc(OCCCC)c4c3)cc12 | 90 | 28 | 0

Row | SMILES | Inhibition (Plasmodium falciparum [1]) [%] | Inhibition (Plasmodium falciparum [2]) [%] | Inhibition (HepG2) [%]
21 | O=C(NCCCCCN1CCC(c2c[nH]c3ccccc23)CC1)Nc1cccc(Cl)c1 | 86 | 0 | 36
22 | Br.CC1(C)N=C(N)N=C(N)N1OCC1COc2ccccc2O1 (stereo not given) | 96 | 66 | 56
23 | O=C(Nc1ccccc1)Nc1cccc(-c2cc(CNCCc3ccccc3)sc2-c2ccncc2)c1 | 100 | 84 | 14
24 | CC(=O)Nc1ccc(C(=O)Nc2cccc(-c3ccc(-c4nc5ccccc5[nH]4)cc3)c2)cn1 | 100 | 93 | 12
25 | Cc1cc(CNC(c2ccccc2)C2CCC2)cc(C)c1O (stereo not given) | 94 | 48 | 78
26 | Cc1ccc(S(=O)(=O)O)cc1.N=C(NCCc1c[nH]c2ccccc12)NCc1ccccc1Cl | 83 | 45 | 16
27 | O=C(/C=C/c1ccc(Cl)c(Cl)c1)N1CCC(CN2CCC(c3nc4ccccc4n3CCCO)CC2)CC1 | 96 | 0 | 60
28 | NC1=NC(c2ccccc2)(c2ccccc2)C(=O)N1CCOc1ccccc1 | 90 | 57 | 42
29 | O=C(Nc1ccc(Cn2nc(Cl)c(N3CCCNCC3)cc2=O)cc1)Nc1ccc(-c2ccccc2)cc1.O=C(O)C(F)(F)F | 87 | 36 | 89
30 | C=CCOc1cccc2c1CCN(CCN1CCC(NC(=O)c3ccc(-c4ccc(Cl)cc4)cc3)CC1)C2 | 93 | 22 | 35
31 | COC(=O)c1noc(C)c1I | 99 | 2 | 5
32 | CCOc1cccc(C(=O)Nc2nonc2-c2ccc(OC)c(OC)c2)c1 | 92 | 95 | 11
33 | CCCCN(CCCC)CCCN(CCCN(CCCC)CCCC)c1cc(C)nc(Nc2ccc3cc(Br)ccc3c2)n1.Cl | 100 | 99 | 52
34 | O=C(CCC1CCCCC1=O)c1ccccc1 (stereo not given) | 91 | 3 | 0
35 | CCc1cn2c3c(cc(C(=O)N[C@@H](Cc4ccccc4)[C@H](O)CNC4CCCC4)cc13)N(C)S(=O)(=O)CC2 | 100 | 99 | 6
36 | Br.CC1(C)NC(N)=NC(=N)N1OCCCOc1cc(Cl)ccc1Cl | 96 | 96 | 64
37 | O=C(/C=C/c1ccc(F)c(Br)c1)NCCCCCN1CCC(c2c[nH]c3ccccc23)CC1 | 92 | 10 | 39
38 | CCN(CC)CCOc1ccc(C(O)(C#CC(O)(c2ccccc2)c2ccc(OCCN(CC)CC)cc2)c2ccccc2)cc1 (stereo not given) | 99 | 99 | 81
39 | O=C(Nc1ccc(OC2CCN(Cc3ccco3)C2)c(Cl)c1)c1ccc2ncccc2c1.O=C(O)C(F)(F)F (stereo not given) | 92 | 42 | 1
40 | CC(CN1CCN(C)CC1)C(=O)Nc1cccc(-c2ccc(-c3nc4cc(C(F)(F)F)ccc4[nH]3)cc2)c1 (stereo not given) | 100 | 98 | 11

Row | SMILES | Inhibition (Plasmodium falciparum [1]) [%] | Inhibition (Plasmodium falciparum [2]) [%] | Inhibition (HepG2) [%]
41 | COc1ccc(CNC2CCN(C)CC2)cc1-c1ccc(S(=O)(=O)NCCc2ccccn2)c(C)c1.O=C(O)C(F)(F)F | 96 | 91 | 7
42 | Cl.O=c1cc(NCCCNCc2cc(Br)cs2)[nH]c2ccccc12 | 85 | 5 | 11
43 | COc1ccc2nccc([C@@H](O)CN3CCC(NC(=O)CCC(=O)c4cc(C(C)(C)C)ccc4OC)CC3)c2c1 | 94 | 51 | 26
44 | O=C(/C=C/c1ccc(Cl)c(Cl)c1)N1CCC(CCN2CCC(c3nc4cc(O)ccc4[nH]3)CC2)CC1 | 100 | 60 | 42
45 | OC(CNCCCc1ccccc1)c1cc(OCc2ccccc2)cc(OCc2ccccc2)c1 (stereo not given) | 93 | 85 | 8
46 | CN1CCCN(c2ccnc3cc4c(cc23)N(C(=O)c2ccc(Cl)c(Cl)c2)CC4)CC1.Cl | 100 | 73 | 20
47 | Nc1c2c(nc3ccc(Oc4ccc(Cl)cc4)cc13)CCCC2 | 100 | 65 | 42
48 | Nc1c(Cl)cc(C(O)CNCCCCCCOCCc2ccc(O)cc2)cc1Cl.O=C(O)/C=C/C(=O)O (stereo not given) | 97 | 97 | 13
49 | COc1ccccc1NC(=O)Nc1cccc(-c2cccc(-c3nc4cc(C(F)(F)F)ccc4[nH]3)c2)c1 | 100 | 97 | 21
50 | CS(=O)(=O)O.CSc1ccc2ccccc2c1CCNCCCCNCCc1c(SC)ccc2ccccc12 | 100 | 60 | 99
51 | Cc1cccc2nc(-c3cccc(-c4cccc(CNCCN5CCNCC5)c4)c3)[nH]c12.O=C(O)C(F)(F)F | 90 | 0 | 11
52 | O=C(/C=C/c1ccc(Cl)c(Cl)c1)NCCCCCN1CCC(c2c[nH]c3ccc(O)cc23)CC1 | 100 | 0 | 20
53 | COc1ccc2nc(C)cc(Nc3ccc(Oc4ccc(Cl)cc4)c(Cl)c3)c2c1 | 100 | 100 | 48
54 | COc1ccc(C(=O)NCc2ccc(N)nc2C)cc1Nc1ncc(-c2cccc(N(C)C)c2)cn1 | 89 | 68 | 9
55 | COc1cc(CN/C(=N/c2ccc(-c3ccccc3)cc2)Nc2ccc(C#N)cc2O)cc(OC)c1 | 95 | 64 | 0
56 | CC(=O)Nc1ccc(S(=O)(=O)Nc2ccc(Nc3nc(C)cc(N4CCCCC4)n3)cc2)cc1 | 89 | 54 | 23
57 | CC(C)(C)c1nn(-c2ccccc2)c2[nH]c(=O)c(CNCc3ccccc3)cc12 | 90 | 91 | 5
58 | COc1ccc(CC2(c3ccc(F)cc3)N=C(N)N(CCCc3ccc(F)c(F)c3)C2=O)cc1.O=C(O)C(F)(F)F (stereo not given) | 98 | 98 | 42
59 | CN1CCN(c2cccc(-c3nnc(-c4ccc(OCC(=O)NCc5ccc(C(F)(F)F)cc5)c([N+](=O)[O-])c4)o3)c2)CC1 | 90 | 44 | 35
60 | CC(C)CNCc1cccc(-c2ccc(CNc3ccc(C(=O)c4ccccc4)cc3)cc2)c1.O=C(O)C(F)(F)F | 97 | 0 | 10
